PubChem BioAssay AID624305 (National Center for Advancing Translational Sciences (NCATS), 2012)
Results filed as inconclusive are left out. Values without a mark were called inactive. Activity calls are given as the source filed them. Calls come from the whole dose curve; as a rule, active = well fitted activation curve with a large enough effect; inconclusive = small, poorly fitted or top-dose-only effect; inactive = no such curve, though single readings can be large or run the other way.
Potency is the fitted concentration of half-maximal effect.

Test: qHTS assay for re-activators of p53 using a Luc reporter: Hit Validation; note: nearly all actives have a fitted effect of over 75% in size; for activation: 0% is about no effect
Conditions: p53-responsive luciferase reporter cells, luminescence, H1299 line expressing heat-sensitive Ala138Val p53; series mostly up to 46.1 µM; activation: at the top concentration
How it was run: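 Hit confirmation with a 1:5 dilution series, at 37 deg C for 24 hrs, in H1299 cells co-expressing temperature-sensitive p53-A138V and p53-responsive luciferase. Nocodazole served as control; luminescence read after 10 min with detection reagent.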
In the case of CCOc1ccc2c(c1)C(=NNC(=O)c1ccncc1)c1cc(OCC)ccc1-2, the “activation” value is reported as 18.2%. In the case of CCOCCCNc1nc2c([nH]1)c(=O)n(C)c(=O)n2C, the “activation” value is reported as 6.25%. With CCC(Sc1nc2ccccc2c(=O)n1CCN1CCOCC1)C(=O)NCc1cccnc1 (stereo not drawn) the “activation” value was -24.5%. In the case of Cc1cc(C(=O)NC2CCCCC2)c(C)n1-c1ccc(F)cc1, the Potency is reported as 8200 nM (active). For COc1ccc(NC(=O)/C(Cl)=C(/Cl)S(=O)(=O)Cc2ccc(C)cc2)cn1, the “activation” value was -94.3%. In the case of CN1CC(C(=O)Nc2ccc(F)c(Cl)c2)CC1=O (stereo not drawn), the “activation” value is reported as -4.69%. With COc1cc(NC(=O)CN2C(=O)COc3ccc(S(=O)(=O)N4CCCC4)cc32)cc(OC)c1 the “activation” value was -4.69%. With CCOc1ccc(S(=O)(=O)c2c(C(=O)c3ccc(C)cc3)cnc3cc4c(cc23)OCCO4)cc1 the “activation” value was -37%. In the case of Clc1ccc(OCc2nc(-c3ccccn3)no2)c(Br)c1, the Potency is reported as 1030 nM (active). In the case of Cc1cccc(-n2c(C)cc(/C=N\NC(=O)c3cccs3)c2C)c1, the Potency is reported as 1160 nM (active). With CCOc1ccc(/C=N/NC(=O)CN2CCSCC2)cc1 the “activation” value was -1.56%. For Cc1ccc(C(=O)Nc2nnc(SCC(=O)N3CCCc4ccccc43)s2)cc1, the “activation” value was -3.65%. In the case of COc1cc(CNC2CCCCCCC2)c(Br)cc1OCCO, the “activation” value is reported as 26%. For N#C/C(=C/c1cccnc1)c1ccccc1, the “activation” value was -12%. In the case of COc1ccc(NC(=O)CN(C)CC(=O)Nc2ccccc2SC)cc1, the “activation” value is reported as -11.5%. For C#CC(C)(CC)NC(=O)Cn1nnc(-c2ccc(S(C)(=O)=O)cc2)n1 (stereo not drawn), the “activation” value was -1.56%. In the case of C#CCn1c(=NC(=O)c2cccs2)sc2cccc(OCC)c21, the “activation” value is reported as -7.81%. For c1ccc(-c2nnc(-c3ccccn3)nc2NC2CCCCC2)cc1, the Potency was 18400 nM (active). In the case of CCOc1ccc(-c2nnc(SCC(=O)N3CCNC3=O)o2)cc1, the Potency is reported as 2060 nM (active). With O=C(Nc1nc2ccccc2s1)c1ccc2c(c1)OCO2 the Potency was 206 nM (active). For Clc1cccc(Cl)c1CSc1nnc2ccccn12, the “activation” value was 56.2%. With COc1cccc(NC(=O)CCN2CCOCC2)c1 the “activation” value was -2.6%. For C1=C(CCNc2ncnc3nc[nH]c23)CCCC1, the Potency was 1640 nM (active). In the case of Cc1cc(/C=C2/C(=O)NN(c3ccccc3)C2=O)c(C)n1-c1cccc(O)c1, the Potency is reported as 10300 nM (active). For Cc1nn(-c2ccccc2)c(N)c1Sc1ccc([N+](=O)[O-])cc1, the “activation” value was 3.12%. In the case of Cc1ccc(S(=O)(=O)NCCOc2nc(N(C)C)nc(N3CCOCC3)n2)cc1, the “activation” value is reported as -7.81%. In the case of Cc1noc(C)c1C(=O)OCC(=O)N1CCc2ccccc21, the “activation” value is reported as 12%. In the case of O=C1NCCCc2c1oc1ccc(O)cc21, the activation is reported as 41% [at 9.22 µM]. For NC(=O)c1ccc(-n2c(CCC(=O)O)ccc2-c2cccs2)cc1, the “activation” value was -8.33%. With N#CC(Cc1ccccc1)(Cc1ccccc1)C(=O)NN the “activation” value was -87.5%. For O=C(O)C1CC(=O)N(c2ccc(Br)cc2)C1 (stereo not drawn), the “activation” value was -4.17%. For CCOP(=O)(OCC)C(NC(=O)Nc1ccccc1)C(N)=O (stereo not drawn), the “activation” value was -4.69%. In the case of CC(=O)c1cccc(NS(=O)(=O)N(C)C)c1, the “activation” value is reported as -1.04%. For COc1cccc(/C=N/Nc2ccc([N+](=O)[O-])cn2)c1O, the Potency was 9200 nM (active). With Cc1ccc2nc(-c3ccc(NC(=O)CN4C(=O)c5ccccc5C4=O)cc3)sc2c1 the Potency was 5170 nM (active). In the case of COCC(=O)Nc1nnc(COc2ccccc2)s1, the “activation” value is reported as 28.6%. In the case of COc1ccc2oc(C(=O)Nc3nnc(C)s3)c(C)c2c1, the Potency is reported as 1840 nM (active). With Cc1noc(C)c1COc1ccc(C(=O)NCCOc2ccccc2)cc1 the “activation” value was 25%.
